Screens deposited in PubChem by National Center for Advancing Translational Sciences (NCATS).
An excerpt weighted towards active compounds, which were near 18% of everything screened.
TDP1 cell CPT – DT40-hTDP1 cell growth loss with CPT; Potency, µM (series often up to 46.2 µM), hits mostly inhibitors; actives 12% (n = 420,000); chicken DT40 Tdp1-/-;hTDP1 cells + 20 nM CPT, ATP luminescence, 48 h; note: nearly all actives have a fitted effect of over 55% in size
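Cell growth measured by CellTiter-Glo luminescence after a minimum 48 h, 37 C compound exposure with 20 nM CPT in Tdp1-knockout DT40 cells stably expressing hTDP1, seeded 400/well; qHTS titration format.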
VDR inhibitor – inhibitors of human vitamin D receptor. P11473. VDR-SRC2-3 peptide fluorescence polarization, 2 h. Potency, µM, usual class: inhibitors. actives 0.93% (n = 400,000). AID 504847
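Reagent solutions, kept cold and dark, are dispensed first; compounds are then pinned in at 23 nl, plates briefly spun, and incubated 2 h at ambient temperature. Inhibition of VDR–SRC2-3 peptide binding is read by fluorescence polarization.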
DT40 TDP1 no CPT – qHTS for Inhibitors of human tyrosyl-DNA phosphodiesterase 1 (TDP1): qHTS in cells in absence of CPT; DT40 Tdp1-/- hTDP1 cells, no CPT, ATP luminescence, 48 h; Potency, µM (series often up to 46.2 µM), actives largely listed as inhibitors; actives 15% (n = 420,000); AID 686978, 2013; note: nearly all actives have a fitted effect of over 55% in size
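Compound effects on proliferation are scored in DT40 Tdp1-/-;hTDP1 cells in the absence of CPT. ATP levels (CellTiter-Glo luminescence) are recorded after a ≥48 hr, 37 °C incubation.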
PLK1 PBD inh – blocks phosphopeptide binding to human PLK1 polo-box domain; Plk1 PBD binding of FITC phosphopeptide, fluorescence polarization; Potency, µM, usual class: inhibitors; actives 2.8% (n = 360,000); AID 720504; note: series mostly up to about 57 µM; nearly all actives have a fitted effect of over 65% in size
KAT2A inh – inhibitors of human GCN5L2 histone acetyltransferase. GCN5L2 HAT assay, ThioGlo1 CoA-SH fluorescence. Potency, µM (highest dose often 58.9 µM), most hits filed as inhibitors. actives 0.21% (n = 390,000). AID 504327
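Free CoA generated was detected with ThioGlo1 (50uM) fluorescence at Ex340nm/Em540nm, read immediately and after 20 min at room temperature. Enzyme, 20 nM in HEPES pH 7.5 buffer, saw compounds 15 min before adding 75uM H3(1-25) peptide and 70uM acetyl-CoA.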
TDP1 block – blocks human tyrosyl-DNA phosphodiesterase 1. Potency, µM (top dose mostly 130 µM), most hits filed as inhibitors. actives 0.28% (n = 350,000). recombinant TDP1, AlphaScreen DNA substrate cleavage; note: nearly all actives have a fitted effect of over 40% in size
Target sequence (Q9NUW8 whole entry, looked up): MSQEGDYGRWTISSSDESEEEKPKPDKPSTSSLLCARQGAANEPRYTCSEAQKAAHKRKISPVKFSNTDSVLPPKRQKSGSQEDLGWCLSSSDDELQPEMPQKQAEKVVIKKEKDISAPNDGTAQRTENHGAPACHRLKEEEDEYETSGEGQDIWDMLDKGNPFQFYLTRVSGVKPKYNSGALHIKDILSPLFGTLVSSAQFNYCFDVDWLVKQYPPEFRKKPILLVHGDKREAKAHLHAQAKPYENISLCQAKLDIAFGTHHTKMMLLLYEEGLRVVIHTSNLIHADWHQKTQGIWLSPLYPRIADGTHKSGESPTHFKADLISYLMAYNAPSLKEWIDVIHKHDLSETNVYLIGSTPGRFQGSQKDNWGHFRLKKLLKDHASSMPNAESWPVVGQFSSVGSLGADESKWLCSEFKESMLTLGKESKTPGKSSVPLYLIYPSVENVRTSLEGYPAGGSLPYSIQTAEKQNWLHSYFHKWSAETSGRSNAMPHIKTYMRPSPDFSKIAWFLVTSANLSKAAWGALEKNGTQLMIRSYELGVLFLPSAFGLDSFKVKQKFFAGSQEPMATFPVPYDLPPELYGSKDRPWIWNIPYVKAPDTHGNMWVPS
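AlphaScreen read-out: signal falls as enzyme removes the 3' tyrosine-FITC from a 5'-biotinylated DNA oligo (15 nM, 5 min, RT). Enzyme was E. coli-made recombinant Tdp1 at 1 nM, exposed to compound for 15 min beforehand; beads 10 ug/ml, 10 min.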
Numbers stand for hits; – = inactive; ? = inconclusive; · = not tested or not shown; ! = a repeat was not active; [ ] = another dose, or the depositor's remark. Calls come from the whole dose curve; as a rule, active = well fitted curve in the direction sought with a large enough effect; inconclusive = small, poorly fitted or top-dose-only effect, or another doubt; inactive = no such curve, though single readings can be large; an effect the other way counts as inactive or inconclusive.

SMILES | TDP1 cell CPT | VDR inhibitor | DT40 TDP1 no CPT | PLK1 PBD inh | KAT2A inh | TDP1 block
CCOc1ccc(NS(=O)(=O)c2ccc(C(=O)NCc3ccncc3)cc2)cc1 | ? | – | 13µM | – | – | ·
Cc1ccc(CNC(=O)CCc2cn(Cc3ccc(C)cc3)c3ccccc23)cc1 | – | – | – | · | – | –
CCCCCCCCN1C(=O)[C@H](CC(=O)NCc2ccccc2)C[C@@]2(C(=O)OCC)CCCC=C12 | ? | · | ? | – | · | ·
CCOC(=O)C1(CCc2ccccc2)CCN(Cc2c(O)cccc2OC)CC1 | 26µM | – | 13µM | – | – | –
C=CCc1cc(/C=C2/NC(=S)NC2=O)cc(OC)c1O | 15µM | – | 21µM | – | – | –
C#CCNCCS(=O)(=O)N(Cc1ccc(Br)cc1)[C@@H](CC(C)C)C(=O)O | – | ? | – | – | – | ·
Cc1ccc(Nc2ccc(S(=O)(=O)N3CCOCC3)cc2[N+](=O)[O-])cc1C | ? | – | ? | – | – | –
CN(CCc1ccc(Cl)c(Cl)c1)CC(O)COc1ccc(NS(C)(=O)=O)cc1 (configuration not stated) | 18.4µM | – | 23.1µM | · | – | –
COC(=O)C1CCN(Cc2ccc3c(c2)CN(C(=O)c2cc(C)nc(C)n2)CCO3)CC1 | –[9.04 µM] | · | – | · | · | ·
CCOC(=O)c1c(NC(C)=O)sc2c(OCC(O)CNC(C)(C)C)c(Br)ccc12 (configuration not stated) | ? | – | 10µM | – | – | –
Cc1nn(C)c(C(=O)Sc2ccccc2)c1[N+](=O)[O-] | ? | – | 23µM | ? | – | ·
O=C(NCCC1=CCCCC1)c1ccc(Cl)c(S(=O)(=O)N2CCCCC2)c1 | 16µM | – | 23µM | – | – | –
CCN(CC)S(=O)(=O)c1ccc(N/N=C/c2ccc(O)cc2O)nc1 | 4.6µM | – | 5.8µM | – | – | –
Cc1cc(C)cc(NC(=O)c2cccc(NC(=O)c3ccco3)c2)c1 | ? | – | 29.1µM | – | · | ·
O=C(CCn1c(=O)c2cccn2c2cccnc21)N1CCN(c2cccc(C(F)(F)F)c2)CC1 | 15µM | – | 9.2µM | · | – | –
COc1cc2nc(N3CCN(C(=O)OCc4ccccc4)C(C(=O)NC(C)(C)C)C3)nc(N)c2cc1OC (configuration not stated) | · | – | · | · | – | –
CC1=C(C(=O)Nc2ccc(C)cc2C)C(c2ccc(Br)cc2)n2ncc(C(=O)Nc3cccc(C)c3)c2N1 (configuration not stated) | – | – | ? | · | – | –
O=C1CC(Cc2ccc(Cl)cc2)C(=O)N1c1ccncc1 (configuration not stated) | – | – | – | – | – | –
CC(=O)Nc1cc(-c2ccc(F)cc2)cn2c(-c3ccc(S(C)(=O)=O)cc3)cnc12 | ? | · | 16µM | – | · | ·
Cc1c(CN2CCC(C(=O)Nc3ccc(Oc4ccccc4)nc3)CC2)cnn1C | – | – | – | – | – | –
CSc1ncnc2c1ncn2CCCN1CCN(C(=O)C2CC2)CC1 | – | · | ? | – | · | ·
CCN(CC(=O)Nc1ccc(OC)cc1)CC(=O)Nc1cccc(S(=O)(=O)N2CCOCC2)c1 | – | · | ? | – | · | ·
Cc1nc2cc(NC(=O)c3ccc(S(=O)(=O)N(C)c4ccccc4)cc3)ccc2o1 | ? | – | 16µM | – | – | –
Cc1ccc(S(=O)(=O)Nc2cc(C(C(=O)OC(C)C)C(=O)C(F)(F)F)c(O)c3ccccc23)c(C)c1 (configuration not stated) | ? | – | ? | – | – | –
COc1ccc(C(=O)COC(=O)c2cc(S(=O)(=O)N3CCCCC3)ccc2N2CCOCC2)c(OC)c1 | ? | – | ? | – | – | ·
SMILES | TDP1 cell CPT | VDR inhibitor | DT40 TDP1 no CPT | PLK1 PBD inh | KAT2A inh | TDP1 block
O=C(c1nc(-c2ccc(Cl)cc2)n2c1CCCCC2)N1CCN(c2ccccc2)CC1 | ? | – | 20.6µM | · | – | –
COc1ccc(/C=C/c2nc(C#N)c(N3CCCCCC3)o2)cc1OC | 12µM | – | 8.2µM | · | – | –
CCOc1cccc(N(C(=O)C2COc3ccccc3O2)C(C(=O)NC2CCCCC2)c2ccc(O)cc2)c1 (configuration not stated) | – | – | ? | – | – | –
C#CCOCCOCCOCCNc1nc(N2CCN(C(=O)CCCCCCCCCCNC(=O)[C@H](CCCCN)n3cc(CCO)nn3)CC2)nc(N2CCN(C(=O)CCCCCCCCCCNC(=O)[C@@H]([C@H](C)O)n3cc(C)nn3)CC2)n1 | ? | – | ? | – | – | –
COc1cccc(OCC(O)CN2CCN(C)CC2)c1 (configuration not stated) | – | – | – | – | – | ·
Cc1nn(-c2ccccc2)c(N)c1N=Nc1cccnc1 | ? | – | ? | – | – | –
COc1cc(NC(=O)c2cc3c(s2)-c2ccccc2OC3)cc(OC)c1OC | 16µM | – | 8.2µM | · | – | –
CCN(CC(=O)Nc1ccccc1C(F)(F)F)C(=O)CCOc1ccccc1C | – | – | – | – | – | –[0.505 µM]
CC[C@H](C)[C@H](NC(=O)[C@H](Cc1ccc(O)cc1)NC(=O)[C@@H]1CCCN1C(=O)[C@@H](NC(=O)[C@@H](N)CCCCN)[C@@H](C)CC)C(=O)N[C@@H](CC(C)C)C(=O)O | · | – | · | · | – | –
O=C(Nc1nnc(S(=O)(=O)N2CCCc3ccccc32)s1)c1cccc(Cl)c1 | ? | – | 18µM | · | – | –
O=[N+]([O-])c1cccc(S(=O)(=O)N2CCCCC2c2cccnc2)c1 (configuration not stated) | 21µM | – | ? | – | – | ·
COc1cccc(-c2nn(C)c3sc(C(=O)NCc4ccc5c(c4)OCO5)cc23)c1 | 13µM | – | ? | – | – | –
CCOC(=O)c1c(C)[nH]c(/C(C)=N/O)c1C | – | – | – | – | – | –
COc1ccc(C(C#N)=C2C=CC(=NO)C=C2)cc1 | 5.2µM | ? | 10µM | 27µM | – | –
COc1cccc(N2CCN(C(=O)C3CCC(CNS(=O)(=O)c4ccc(Br)s4)CC3)CC2)c1 (configuration not stated) | 7.3µM | – | 6.5µM | · | – | –[12.3 µM]
CCC(/C=C1\Sc2ccc(OC)cc2N1CCO)=C\c1sc2ccc(OC)cc2[n+]1CCO | 3.3µM | 79µM | 5.2µM | ? | ? | –
CCOc1ccc(S(=O)(=O)N2CCN(C(=O)c3cc(C4CC4)nn3-c3ccccc3)CC2)cc1 | 21µM | – | 18µM | – | – | –
CCOC(=O)N1CCC(NC(=O)c2c(C)nn(-c3cccc(C)c3)c2-n2cccc2)CC1 | 21µM | – | 18µM | · | – | –
COc1ccc(CCNC(=O)C2CCCN(C(=O)N(C)C)C2)c(OC)c1 (configuration not stated) | – | – | – | – | – | –
Cc1c(C)n2c(SCC(=O)N3CCCCCC3)nnc2[nH]c1=O | – | – | – | – | – | ·
O=[N+]([O-])c1ccc(N/N=C\c2cccn2-c2ccccc2)nc1 | 12µM | – | ? | – | – | –
O=c1sc2ccccc2c(N2CCOCC2)c1[N+](=O)[O-] | – | – | – | – | – | ·
Cc1ccc([N+](=O)[O-])cc1NC(=O)c1ccccc1 | – | – | – | – | – | –
Cc1ccc(O)c(NC(=O)C2CC(c3c(F)cccc3Cl)=NO2)c1 (configuration not stated) | – | – | ? | – | – | –
